Source: PubChem
Only some compounds are listed: those with a hit (about 1.2% of all), similar ones and a draw of the others.
TLR9-MyD88 block = inhibitors of TLR9-MyD88 association in cells, primary screen, cell-based, CHO, BLA complementation, fluorescence; CCF4 FRET ratio; inhibition, % at 4.98 µM; 340,000 compounds, 0.21% hits;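 active = inhibition above the mean over all tested compounds plus 3 SD, cut at about 21% in these data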;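 note: 0% = DMSO only wells and 100% = clavulanate BLA inhibitor control wells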
TLR4 MyD88 comp = inhibitors of TLR4-MyD88 association in cells, primary screen, cell-based, HeLa CL3-4, BLA complementation, FRET ratio | inhibition, % at 8.4 µM | 200,000 compounds, 0.18% hits | Toll-like receptor 4 (Homo sapiens) + Myeloid differentiation primary response protein … | AID 861, 2007 | HeLa CL3-4 TLR4/MyD88 BLA complementation; in the data active = inhibition above about 25%;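 note: 0% = vehicle and 100% = reference inhibitor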
GC-B act = human GC-B receptor activators, primary screen, HEK293 GC-B cells, cGMP TR-FRET, EC30 CNP | 0% at EC30 CNP, 100% saturating CNP | activation, % at 10 µM | 370,000 compounds, 0.11% hits;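 active = activation at 10 µM reaching about 35% in either raw or pattern-adjusted values, limit read from the data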
Neddylation inh = inhibitors of cullin neddylation, primary screen, biochemical, TR-FRET, uHTS, NAE and Ubc12 | NEDD8-conjugating enzyme Ubc12 (Homo sapiens) + NEDD8-activating enzyme E1 regulatory … | inhibition, % at 25 µM | 360,000 compounds, 0.58% hits | AID 651699, 2012; in the data active = inhibition above about 36%
GC-A act = GC-A stimulated cGMP production enhancers – HEK293 GC-A cells, cGMP TR-FRET, EC30 ANP, primary screen. Atrial natriuretic peptide receptor 1 (Homo sapiens), P16066. 0% at EC30 ANP, 100% saturating ANP. activation, % at 10 µM. 370,000 compounds, 0.14% hits. AID 1671463, 2021; in the data active = activation above about 40%
Target sequence (P16066 whole entry, looked up): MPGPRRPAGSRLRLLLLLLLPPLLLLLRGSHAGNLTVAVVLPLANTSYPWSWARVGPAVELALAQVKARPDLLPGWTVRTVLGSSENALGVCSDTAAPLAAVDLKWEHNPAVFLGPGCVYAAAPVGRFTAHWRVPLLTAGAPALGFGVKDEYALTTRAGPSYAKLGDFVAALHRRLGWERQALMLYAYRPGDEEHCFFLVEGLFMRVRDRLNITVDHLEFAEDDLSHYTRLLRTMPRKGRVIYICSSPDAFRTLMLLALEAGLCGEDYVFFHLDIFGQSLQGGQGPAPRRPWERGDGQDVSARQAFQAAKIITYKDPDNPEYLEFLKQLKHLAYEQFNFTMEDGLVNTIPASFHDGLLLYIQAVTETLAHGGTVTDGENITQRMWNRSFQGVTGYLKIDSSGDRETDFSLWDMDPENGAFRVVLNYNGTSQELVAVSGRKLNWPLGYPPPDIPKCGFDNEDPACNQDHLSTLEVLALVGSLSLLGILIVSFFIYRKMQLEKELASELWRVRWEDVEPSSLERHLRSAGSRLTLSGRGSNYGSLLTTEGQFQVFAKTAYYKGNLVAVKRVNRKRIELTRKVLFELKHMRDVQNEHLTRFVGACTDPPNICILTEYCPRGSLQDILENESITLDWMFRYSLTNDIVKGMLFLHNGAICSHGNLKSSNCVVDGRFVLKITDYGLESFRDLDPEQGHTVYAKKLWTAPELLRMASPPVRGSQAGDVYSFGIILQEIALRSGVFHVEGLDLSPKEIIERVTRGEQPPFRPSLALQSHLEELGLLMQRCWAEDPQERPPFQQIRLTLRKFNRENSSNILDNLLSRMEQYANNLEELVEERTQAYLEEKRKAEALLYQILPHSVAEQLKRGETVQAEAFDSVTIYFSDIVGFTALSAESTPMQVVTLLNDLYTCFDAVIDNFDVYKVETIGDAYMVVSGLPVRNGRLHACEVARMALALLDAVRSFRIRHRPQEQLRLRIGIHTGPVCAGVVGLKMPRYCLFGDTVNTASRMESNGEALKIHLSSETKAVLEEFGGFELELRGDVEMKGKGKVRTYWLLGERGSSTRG
NOD2-RIPK2 inh = NOD2-RIPK2 binding disruptors in cells, primary screen, fluorescence, CHO cells, BLA complementation; Receptor-interacting serine/threonine-protein kinase 2 (Homo sapiens), O43353; CCF4 ratio; 360,000 compounds, 0.38% hits; inhibition, % at 4.98 µM; AID 624267, 2012; in the data active = inhibition above about 21%;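 note: 0% = vehicle only and 100% = reference blocker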
* marks the source's active call; other numbers are inactive results; i = inactive; x = no result shown.

SMILES	TLR9-MyD88 block	TLR4 MyD88 comp	GC-B act	Neddylation inh	GC-A act	NOD2-RIPK2 inh
O=C(O)COc1ccc(NC(=O)c2ccc3c(c2)C(=O)N(C2CCCCC2)C3=O)cc1	-3	x	-1	-31	2	1
O=C(OC12CCCN(C1)/C(=C/c1ccc(Cl)cc1)C2)c1ccc(F)cc1 (configuration not stated)	x	x	-17	x	-2	x
CC(=O)Oc1ccc(C#C/C=C2\c3ccccc3C(=O)N2c2ccccc2)cc1	4	x	x	0	x	4
O=C(COc1ccc2c3c(c(=O)oc2c1)CCCC3)N[C@@H](Cc1ccccc1)C(=O)O	10	x	-2	45*	4	-20
O=C1c2ccccc2NC(c2ccc(O)c(O)c2)N1c1ccccc1Cl (configuration not stated)	-19	x	-2	50*	-1	4
COc1ccc(-c2cnc3c(NC=O)cc(-c4cc(OC)c(OC)c(OC)c4)cn23)cc1OC	x	x	39*	25	29	0
CC(C)c1nc2oc3c(=O)[nH]cnc3c2c2c1COC(C)(C)C2	-5	x	-6	37	5	5
O=C(COc1ccccc1C(=O)O)Nc1ccc(SC(F)F)cc1	2	25*	-2	7	6	1
COC(=O)C1CN(C2CCCC2)CCS(=O)(=O)N1Cc1cn(Cc2ccc(F)cc2)nn1 (configuration not stated)	x	x	2	x	-2	x
O=C(O)C1CCN(C(=O)c2ccccc2N2C(=O)[C@@H]3Cc4c([nH]c5ccccc45)C(c4cccc(Cl)c4)N3C2=O)CC1 (some centres not stated)	-8	x	58*	13	53*	-4
O=C1/C(=C/c2ccc(N3CCOCC3)o2)SC(=Nc2ccccc2)N1CCc1c[nH]c2ccccc12	14	14	x	-40	x	47*
COc1cc(C(C)=O)ccc1Oc1ncnc2c1cnn2-c1ccc(F)cc1	1	-1	-2	-281	47*	-5
CCOC(=O)CC[C@@H]1CC[C@]2(CCCN(C(=O)C3CCCC3)C2)O1	x	x	2	x	3	x
CCC[C@H]1[C@@H](NCc2cccs2)CC[C@@]23CCCN2C(=O)CCC[C@@H]13	x	x	-25	x	-21	x
Oc1cc(O)cc(-c2cc3ccc(O)cc3o2)c1	3	x	0	x	0	2
CCCOc1ccc(-c2nc(C#N)c(N3CCN(C)CC3)o2)cc1	4	-10	-1	46*	-1	0
CC[C@H](C(=O)Nc1ccccc1N1CCCC1)c1ccccc1	x	x	-14	x	-4	x
Cc1cc(NC(=O)CSc2nc3c([nH]c4ccccc43)c(=O)n2-c2ccccc2F)no1	-4	x	-2	-8	73*	-4
COc1ccc(/C=N/NC(=O)c2cccnc2)c2ccccc12	4	x	-5	-2	-10	7
Cc1ccc(C(=O)Nc2sc3c(c2C(=O)O)CCC(C)C3)o1 (configuration not stated)	-6	x	-3	53*	-4	5
Cc1ccc(S(=O)(=O)NCC2CN(S(=O)(=O)c3ccc(C)cc3)c3ccccc3C(=O)N2c2ccc(F)cc2)cc1 (configuration not stated)	x	x	-11	x	-5	x
FC(F)(F)c1cc(CNC2CCC23CCC(c2ccccc2)CC3)ccc1Cl (configuration not stated)	x	x	-8	x	-5	x
NC1=[N+](Cc2ccccc2)C[C@H]2C(=C3CCCC[C@H]3n3c(=O)n(-c4ccccc4)c(=O)n32)N1	x	x	-23	x	-26	x
O=C(COC(=O)CSc1nnc(-c2ccc(Cl)cc2)o1)NCc1ccc2c(c1)OCO2	-1	2	4	-10	63*	13
Cc1ccc(-n2nnnc2C(=Cc2ccc(N(C)C)cc2)c2nnnn2-c2ccc(C)cc2)cc1	-7	6	-1	21	-3	8
SMILES	TLR9-MyD88 block	TLR4 MyD88 comp	GC-B act	Neddylation inh	GC-A act	NOD2-RIPK2 inh
CCCCCCCCN1CN2Cc3ccc(C)cc3C2CS1(=O)=O (configuration not stated)	x	x	-2	x	3	x
CC(C)CCSc1nc(N2CCOCC2)c2c(c1C#N)CC(C)(C)OC2	-7	2	43*	-97	35	1
COC(=O)C1CN(Cc2ccccc2)CCS(=O)(=O)N1Cc1ccc(Cl)cc1 (configuration not stated)	x	x	-10	x	-7	x
COc1ccc(Cn2c(NC(=O)c3ccccc3)nc(Cc3ccccc3)c2Cc2ccccc2)cc1	x	x	2	x	2	x
COc1cccc(/C=C/C(=O)OCC(=O)Nc2cccc(S(=O)(=O)NC3=NCCCCC3)c2)c1	0	x	8	42*	0	3
S=C(Nc1ccc2nc(-c3ccccn3)c(-c3ccccn3)nc2c1)N1CCCCC1	0	9	x	42*	x	-1
NC(=Nc1cccc(F)c1)NC(=O)OCc1ccccc1	x	x	2	x	-1	x
Nc1cc(N)cc(-c2nc3ccccc3[nH]2)c1	-1	8	-3	41*	0	-5
COC(=O)c1cc(-c2ccc(Br)cc2)on1	4	-8	8	8	59*	-14
CCNC(=O)N(C)[C@H]1C[C@H]2c3[nH]c4c(-c5cccc(C)c5)cccc4c3CCN2C[C@H]1[C@H](C)O	x	x	8	x	1	x
Cc1cccc(Nc2nc3c(S(=O)(=O)c4ccccc4)nnn3c3ccccc23)c1	-6	-6	42*	-48	36	-15
Oc1ccccc1CNc1cnc2ccccc2c1	2	4	1	50*	-3	-5
C[C@H]1[C@@H](NC(=O)C(c2ccccc2)c2ccccc2)CC[C@@]23CCCN2C(=O)CCC[C@@H]13	x	x	-7	x	-7	x
COc1ccc(CNC(=O)c2cc3c(=O)n4ccccc4nc3n(Cc3ccco3)c2=N)cc1	x	7	x	x	x	x
CC(NC(=O)Cc1cccs1)c1ccccc1 (configuration not stated)	7	-16	1	-8	4	10
COc1ccc(C(=O)CCS(=O)(=O)c2ccc(C)cc2)cc1	-12	x	-2	-1	9	-10
O=C(OCc1cc(=O)n2ccsc2n1)c1ccccc1NCCO	5	x	-2	39*	1	-7
O=C1OCCC1Sc1nnc(-c2cccc(Br)c2)o1 (configuration not stated)	1	-10	37*	-11	60*	9
CCOC(=O)[C@]12CCCCC/C=C\1N(Cc1ccc(OC)cc1)C(=O)[C@H]2CC(=O)NCc1cccc(C(F)(F)F)c1	x	x	2	x	-3	x
CC1(C(=O)NCc2cccs2)Cc2c(-c3ccccc3)ccnc2O1 (configuration not stated)	x	x	-4	6	-2	3
